Sampled rows, rich in hits. Any-hit rate of the full collection: about 19%.
IL-1B inflam inh = inhibitors of inflammasome signaling (IL-1 beta secretion) | THP-1 LPS/ATP IL-1B secretion, AlphaLISA, 16 h; stronger effect = lower value | activity change, % at 57.5 µM | actives 4.7% (n = 360,000); in the data active = activity change below about -50%; inconclusive = mostly about -30% to -49%; note: % is set by controls: 0 for no effect and ±100 for the full control effect
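THP-1 cells pretreated 1 hr with compounds (up to 57.5 uM final), then stimulated with LPS (250 ng/mL final) plus ATP (1.25 mM final); secreted IL-1B measured by AlphaLISA after 16 hr, decreased signal indicating inhibition.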
TDP1 cell CPT = growth inhibition of DT40 Tdp1-/-;hTDP1 cells with camptothecin (screen for TDP1 inhibitors). chicken DT40 Tdp1-/-;hTDP1 cells + 20 nM CPT, ATP luminescence, 48 h. Potency, µM (top dose mostly 46.2 µM), for inactives: at the highest dose activity change, negative = growth inhibition, usual class: inhibitors. actives 12% (n = 420,000); note: potency is the fitted concentration of half-maximal effect; % is set by controls: 0 for no effect and ±100 for the full control effect; nearly all actives have a fitted effect of over 55% in size
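Cell growth measured by CellTiter-Glo luminescence after a minimum 48 h, 37 C compound exposure with 20 nM CPT in Tdp1-knockout DT40 cells stably expressing hTDP1, seeded 400/well; qHTS titration format.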
DT40 TDP1 no CPT = qHTS for Inhibitors of human tyrosyl-DNA phosphodiesterase 1 (TDP1): qHTS in cells in absence of CPT. DT40 Tdp1-/- hTDP1 cells, no CPT, ATP luminescence, 48 h. actives 15% (n = 420,000). AID 686978, 2013. Potency, µM (titrated, usually from 46.2 µM), without a hit: at the top dose activity change, negative = growth inhibition, most hits filed as inhibitors; note: potency is the fitted concentration of half-maximal effect; % is set by controls: 0 for no effect and ±100 for the full control effect; nearly all actives have a fitted effect of over 55% in size
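Chicken DT40 Tdp1-/- cells stably complemented with human TDP1 were seeded at 400 cells/well with DMSO in place of 20 nM camptothecin. After compound pinning, cells grew at least 48 hr at 37 °C; viability read by CellTiter-Glo luminescence.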
BCR signal inh = blocks chronic active B-cell receptor signaling; ABC-DLBCL IkBa-CBG/CBR reporter, luminescence ratio, 4 h; Potency, µM (highest dose often 46.1 µM), for the others: top-dose activity change, negative = inhibition, hits mostly inhibitors; actives 0.05% (n = 340,000); AID 493014; active = well fitted inhibition curve with a large enough effect in the signal ratio, with a control signal flat, not every such curve was filed as active; inconclusive = small, poorly fitted or top-dose-only effect, or effect the other way, or a change in a side signal; the % refers to the signal ratio;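 note: potency is the fitted concentration of half-maximal effect; plate controls were basal doxycycline-induced cells for no effect and cells given 10 µM MG132 for full effect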
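Concentration-response series (up to 46 uM) were applied to TMD8 dual-reporter cells for 4 h at 37C with doxycycline. Green/red ratio, after filter-overlap correction, defined %Activity; red signal alone was normalised to basal cells and zero luminescence.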
MCF10A rerep = DNA re-replication induction in MCF 10a cells | actives 2.9% (n = 350,000) | AID 624296 | Potency, µM (series often up to 46.1 µM), inactives show at the highest dose activity, positive = re-replication, most hits filed as activators | MCF 10A DNA re-replication, Hoechst nuclear intensity, 48 h; note: potency is the fitted concentration of half-maximal effect; % of control where 0% means no effect; nearly all actives have a fitted effect of over 50% in size
SW480 rerep = inducers of DNA re-replication in SW480 colon cancer cells; actives 1.8% (n = 340,000); SW480 DNA re-replication, Hoechst DNA content imaging, 48 h; Potency, µM (highest dose often 46.1 µM), inactives show at the top dose re-replication activation, actives largely listed as activators; AID 624297; note: potency is the fitted concentration of half-maximal effect; % of control where 0% means no effect; nearly all actives have a fitted effect of over 55% in size
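DNA re-replication was detected as more nuclei of elevated Hoechst intensity after 48 hr exposure to compound (23 nL pinned per well of 250 cells).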
Numbers without * were called inactive; ? = inconclusive; nt = not tested or not shown; [ ] = dose if it differs, or a comment. Unless noted, calls come from the whole dose curve; as a rule, active = well fitted curve in the direction sought with a large enough effect; inconclusive = small, poorly fitted or top-dose-only effect, or another doubt; inactive = no such curve, though single readings can be large; an effect the other way counts as inactive or inconclusive.

SMILES | IL-1B inflam inh | TDP1 cell CPT | DT40 TDP1 no CPT | BCR signal inh | MCF10A rerep | SW480 rerep
Cc1nc2ccccc2c(=O)n1-c1ccc(NC(=O)c2ccccc2[N+](=O)[O-])cc1 | nt | ? | 23µM* | -1% | nt | nt
O=C(Nc1ccc(F)cc1)NC1CCCc2ccccc21 (centres undefined) | 25 | -25% | -2% | -13% | 25% | -1%
COc1cc(CC(CC(=O)c2ccc3c(c2)OCO3)C(=O)O)cc(OC)c1OC (centres undefined) | 14 | 15% | 1% | nt | -21% | 5%
O=C(c1ccccc1)N1c2nc(-c3ccco3)nn2C2(CCCCC2)[C@@H]2CCCC[C@@H]21 | nt | -4% | 2% | nt | nt | nt
CCCSc1nnc(CNC(=O)C23CC4CC(CC(C4)C2)C3)n1Cc1ccccc1 | -10 | 16µM* | ? | ? | 3% | 1%
CCC(=O)N1CCc2cc(CNC(=O)c3ccc(F)cc3)ccc21 | nt | -29% | -24% | -10% | nt | nt
CCOC(=O)c1c(C)oc2c1c(C(c1cccnc1)N1CCOCC1)c(O)c1ccccc12 (centres undefined) | -110* | ? | 18µM* | ? | ? | -2%[9.22 µM]
O=C(C1CCCN(Cc2ccccc2)C1)N1CCCCC1 (centres undefined) | 14 | 8% | 1% | 16% | 0% | -3%
Cc1noc(C)c1S(=O)(=O)Nc1ccc(C(=O)N2CCN(c3cccc(Cl)c3)CC2)cc1 | 0 | -17% | -12% | ? | -1% | 6%
CCOC(=O)c1cc(-c2ccc(F)cc2)n(CCC(=O)Nc2ccccc2OC)c1C | nt | ? | 21µM* | -2% | nt | nt
COc1ccccc1C(=O)Nc1cccc(N2CCC(NCc3cnn(-c4ccccc4)n3)CC2)c1 | nt | -9%[9.04 µM] | ? | nt | nt | nt
COc1cc(OC)c(NC(=O)C2=C(C)C(=O)OC23CCN(C(C)=O)CC3)cc1Cl | nt | 11% | 6% | nt | nt | nt
Cc1ccc(N2CCN(c3nc4ccc(C(=O)c5ccccc5)cc4n4cnnc34)CC2)c(C)c1 | nt | ? | 18µM* | nt | nt | nt
CC(C)c1ccc(O)c(NC(=S)NC(=O)c2ccc3c(c2)OCO3)c1 | 0 | 13µM* | 15µM* | ? | ? | -1%
O=C(NC(=S)N1CCOCC1)c1cc2ccccc2o1 | 9 | 6.5µM* | 12µM* | 1% | ? | 0%
CC(C)OCCCNC(=O)c1ccc2c(=O)n(CCc3ccccc3)c(=O)[nH]c2c1 | nt | -2% | -18% | nt | nt | nt
COc1ccccc1Nc1nn2c(=O)c3ccc(C(=O)NC4CCCCC4)cc3nc2s1 | nt | 2.3µM* | 3.7µM* | nt | nt | nt
COc1ccccc1CCNC(=O)c1c(N)[nH]c(C(=O)c2ccccc2)c1-c1ccc(Br)cc1 | 6 | ? | ? | nt | nt | nt
COc1ccccc1CN1C[C@@H]2C[C@@H](c3ccc(C)c(C)c3)N3CCC[C@@]23C1=O | -17 | 15µM* | 16µM* | ? | -8% | 4.1µM*
CCc1ccc(NC(=O)c2cnn(-c3ccccc3)c2-n2cccc2)cc1 | nt | 18µM* | ? | nt | nt | nt
CCN(C(=O)Cc1ccc(Br)cc1)C1CCCCC1 | 17 | 21µM* | ? | nt | 9% | 16%
CN1c2ccccc2C(O)=C(C(=S)Nc2ccc(F)c(Cl)c2)S1(=O)=O | -3 | ? | 18µM* | ? | ? | 2%
CSc1nc(C(=O)N2CCOc3ccc(CN4CCN(Cc5ccccn5)CC4)cc3C2)cs1 | nt | 19%[9.04 µM] | -12% | nt | nt | nt
CC(C)C(=O)N1CCC1(C)C(=O)NCc1ccc(C(C)(C)C)cc1 (centres undefined) | 25 | ? | ? | nt | nt | nt
